SMILES strings stand for the structures. Records with an inconclusive call do not appear. Active and inactive are the calls of the source. Unless noted, the call rests on the fitted dose curve; in most records, active means well fitted curve in the direction sought with a large enough effect in the repeat runs; inconclusive means weak or mixed curves; inactive means no such curve, though single readings can be large; an effect the other way counts as inactive or inconclusive.

Test [1] is described as follows: qHTS assay to identify aromatase inhibitors - cell viability counter screen (AID 743084).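 Further: cells stimulated with testosterone during compound exposure; nearly all actives have a fitted effect of over 55% in size.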 For orientation: qHTS replaces the single test concentration by a dilution series.
The target of test [2] is Aryl hydrocarbon receptor (Homo sapiens) (UniProt P35869). The test can be described thus: qHTS assay to identify small molecule that activate the aryl hydrocarbon receptor (AhR) signaling pathway (AID 743085). Further: nearly all actives have a fitted effect of over 15% in size. Further: potency means the concentration at half of the fitted maximal effect.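 On activation: HG2L7.5c1 human HepG2 liver cells with stably integrated DRE-driven firefly reporter; series mostly up to about 70 µM.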 The essentials: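 Cell line HG2L7.5c1 (human hepatoma, 20× DRE-luc). Plated, 5 h 37C, compound/DMSO added, 24 h 37C. CellTiter-Fluor 30 min 37C → fluorescence; then ONE-Glo 30 min RT → luminescence.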

Test [3] can be described thus: qHTS assay to identify small molecule that activate the aryl hydrocarbon receptor (AhR) signaling pathway - cell viability counter screen (AID 743086).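 Further: HepG2 liver cells carrying the AhR DRE luciferase reporter; series mostly up to about 70 µM; nearly all actives have a fitted effect of over 45% in size.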 The essentials:
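Cytotoxicity counter screen: CellTiter-Fluor signal (30 min, 37 C) in 4000 HepG2 cells/well carrying the DRE-luciferase reporter, following 24 h compound exposure at 37 C.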

The target in test [4] is Peroxisome proliferator-activated receptor gamma (Homo sapiens) (UniProt P37231). The test can be described thus: qHTS assay to identify small molecule antagonists of the peroxisome proliferator-activated receptor gamma (PPARg) signaling pathway (AID 743191; calls by dose curve; further: series mostly up to about 63 µM; nearly all actives have a fitted effect of over 30% in size). The essentials:
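Beta-lactamase reporter under UAS control in HEK293H PPARg-bla cells; compound treatment 17 h at 37C. Read-out: fluorescence intensity after 1 h room-temperature incubation with LiveBLAzer B/G FRET substrate.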

A short description of test [5]: qHTS assay for small molecule agonists of the antioxidant response element (ARE) signaling pathway (AID 743202; active means well fitted activation curve with a large enough effect in the signal ratio in the repeat runs, not every such curve was filed as active; the % refers to the signal ratio; further: potency means the concentration at half of the fitted maximal effect). The essentials: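 After 16 hours of compound treatment at 37 C, HepG2 cells with a stably integrated ARE-driven beta-lactamase reporter were loaded 2 hours at room temperature with LiveBLAzer B/G FRET substrate and fluorescence intensity measured.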
Test [6] is described as follows: qHTS assay for small molecule agonists of the antioxidant response element (ARE) signaling pathway - cell viability counter screen (AID 743203; calls by dose curve; further: nearly all actives have a fitted effect of over 55% in size). The method, boiled down: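 Viability counter screen: stably transfected ARE-bla HepG2 line, 16 hrs compound exposure at 37C/5% CO2, ATP-based CellTiter-Glo luminescence measured in the reporter wells.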
The nature of test [7]: qHTS assay for small molecule activators of the heat shock response signaling pathway - cell viability counter screen (AID 743209). Further: nearly all actives have a fitted effect of over 50% in size. The essentials:
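Viability of HSE-bla HeLa cells is measured with CellTiter-Glo in the wells already used for the reporter read. Compound exposure lasts 5 h at 37 C, and luminescence is read after 30 min at room temperature.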

The nature of test [8]: qHTS assay for small molecule activators of the heat shock response signaling pathway (AID 743210; active means well fitted activation curve with a large enough effect in the signal ratio in the repeat runs, with a control signal flat, not every such curve was filed as active; the % refers to the signal ratio; further: series mostly up to about 63 µM). The essentials: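 Compound exposure lasted 5 h at 37 C in HeLa cells carrying a heat-shock-element-driven beta-lactamase reporter. Read-out: fluorescence intensity after 2.5 h room-temperature loading with LiveBLAzer B/G FRET substrate.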
A short description of test [9]: qHTS assay to identify small molecule agonists of the peroxisome proliferator-activated receptor delta (PPARd) signaling pathway - cell viability counter screen (AID 743211). Further: nearly all actives have a fitted effect of over 55% in size. The essentials:
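HEK293H PPARd-bla, 3000 cells/well; 5 h preincubation 37C/5% CO2; cpd in DMSO, 17 h 37C; B/G FRET substrate 2 h RT; CellTiter-Glo 30 min RT, luminescence.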

The target of test [10] is Peroxisome proliferator-activated receptor delta (Homo sapiens) (UniProt Q03181). The test can be described thus: qHTS assay to identify small molecule agonists of the peroxisome proliferator-activated receptor delta (PPARd) signaling pathway (AID 743212; calls by dose curve;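 further: HEK293H cells with PPARd UAS beta-lactamase reporter GeneBLAzer system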). The essentials:
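Beta-lactamase reporter readout: a ratiometric FRET signal from the LiveBLAzer substrate after 2 h at room temperature. Compound exposure at 37 °C in PPARδ-bla HEK293H cells driven by an upstream activator sequence.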

Test [11] is described as follows: qHTS assay to identify small molecule antagonists of the peroxisome proliferator-activated receptor delta (PPARd) signaling pathway - cell viability counter screen (AID 743213). Further: nearly all actives have a fitted effect of over 50% in size. The method, boiled down: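 Cytotoxicity counter screen: CellTiter-Glo luminescence read 30 min after addition, in the same wells as the reporter assay. There, PPARd UAS-bla HEK293H cells (3000/well) were treated 17 h at 37 C with compound and 300 nM L165041.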

The nature of test [12]: qHTS assay to identify small molecule agonists of the farnesoid-X-receptor (FXR) signaling pathway - cell viability counter screen (AID 743218). Further: nearly all actives have a fitted effect of over 45% in size. The method, boiled down: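 Viability of FXR-bla HEK 293T cells is measured by ATP-based CellTiter-Glo luminescence following 16 h compound treatment at 37 C and a prior 2 h room-temperature beta-lactamase substrate step.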
The nature of test [13]: qHTS assay to identify small molecule antagonists of the farnesoid-X-receptor (FXR) signaling pathway - cell viability counter screen (AID 743221; active means well fitted cell-killing curve with a large enough effect in the repeat runs, not every such curve was filed as active; further: nearly all actives have a fitted effect of over 50% in size). The essentials: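 Luminescence from CellTiter-Glo measures cytotoxicity in GeneBLAzer FXR-UAS-bla HEK 293T cells. Cells were exposed to compounds with 50 uM chenodeoxycholic acid (final) for 16 h at 37 C, in wells also used for the reporter readout.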

Test [14] is described as follows: qHTS assay to identify small molecule antagonists of the peroxisome proliferator-activated receptor gamma (PPARg) signaling pathway - cell viability counter screen (AID 743194). Further: nearly all actives have a fitted effect of over 55% in size. The method, boiled down:
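Viability was measured as CellTiter-Glo luminescence in GeneBLAzer PPARg UAS-bla HEK293H cells. These cells had been exposed 17 h at 37 C to compounds together with rosiglitazone at 50 nM final, with the beta-lactamase readout taken in the same wells.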

Test [15] concerns the target Peroxisome proliferator-activated receptor delta (Homo sapiens) (UniProt Q03181). The test can be described thus: qHTS assay to identify small molecule antagonists of the peroxisome proliferator-activated receptor delta (PPARd) signaling pathway (AID 743215; active means well fitted inhibition curve with a large enough effect in the signal ratio in the repeat runs, not every such curve was filed as active; the % refers to the signal ratio;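 further: cells stimulated with agonist L165041 at 300 nM final during compound exposure; series mostly up to about 62 µM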). The method, boiled down:
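Plated HEK293H PPARd-bla cells rested 5 h at 37 C and 5% CO2. Compound, then agonist L165041 at 300 nM final, was added; 17 h at 37 C followed. Substrate loading, 2 h room temperature, fluorescence measured.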

The target in test [16] is Vitamin D3 receptor (Homo sapiens) (UniProt P11473). The test can be described thus: qHTS assay to identify small molecule agonists of the vitamin D receptor (VDR) signaling pathway (AID 743222; calls by dose curve). The method, boiled down: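 Fluorescence from cleaved LiveBLAzer B/G FRET substrate served as readout. VDR-bla cells had been treated 16 h at 37C with test compounds in DMSO, following a 4 h settling period, and substrate was loaded for 2 h at RT.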

In test [17] the target is Peroxisome proliferator-activated receptor gamma (Homo sapiens) (UniProt P37231). In words: qHTS assay to identify small molecule agonists of the peroxisome proliferator-activated receptor gamma (PPARg) signaling pathway (AID 743094; active means well fitted activation curve with a large enough effect in the signal ratio in the repeat runs, not every such curve was filed as active; the % refers to the signal ratio). The essentials:
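Reporter activation was scored by fluorescence of cleaved LiveBLAzer B/G substrate (1 h, room temperature) in PPARg-bla HEK293H cells previously treated 17 h at 37C with DMSO-dissolved compounds.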

The target in test [18] is Vitamin D3 receptor (Homo sapiens) (UniProt P11473). In words: qHTS assay to identify small molecule antagonists of the vitamin D receptor (VDR) signaling pathway (AID 743223; active means well fitted inhibition curve with a large enough effect in the signal ratio in the repeat runs, not every such curve was filed as active; the % refers to the signal ratio). The method, boiled down:
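Antagonist mode uses 1alpha,25-dihydroxyvitamin D3 at 3 nM final as stimulus. VDR-bla cells receive compounds in DMSO, incubate 16 h at 37C, then a beta-lactamase FRET substrate for 2 h at room temperature before fluorescence measurement.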

Sequence of Peroxisome proliferator-activated receptor gamma (Homo sapiens) (P37231 whole entry, looked up): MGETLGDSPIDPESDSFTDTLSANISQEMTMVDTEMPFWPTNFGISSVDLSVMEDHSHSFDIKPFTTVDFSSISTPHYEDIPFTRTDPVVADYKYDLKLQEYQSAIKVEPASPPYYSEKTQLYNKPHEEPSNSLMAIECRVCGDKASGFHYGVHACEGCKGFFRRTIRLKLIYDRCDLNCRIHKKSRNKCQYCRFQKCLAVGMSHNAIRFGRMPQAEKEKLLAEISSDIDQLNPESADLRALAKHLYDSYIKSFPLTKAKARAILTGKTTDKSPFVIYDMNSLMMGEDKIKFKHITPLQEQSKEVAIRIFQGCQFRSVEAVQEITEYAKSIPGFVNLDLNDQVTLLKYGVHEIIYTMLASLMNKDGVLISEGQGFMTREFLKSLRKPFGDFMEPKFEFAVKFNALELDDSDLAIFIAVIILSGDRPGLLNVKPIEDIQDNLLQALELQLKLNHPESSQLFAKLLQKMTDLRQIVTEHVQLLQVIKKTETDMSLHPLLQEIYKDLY
Sequence of Vitamin D3 receptor (Homo sapiens) (P11473 whole entry, looked up): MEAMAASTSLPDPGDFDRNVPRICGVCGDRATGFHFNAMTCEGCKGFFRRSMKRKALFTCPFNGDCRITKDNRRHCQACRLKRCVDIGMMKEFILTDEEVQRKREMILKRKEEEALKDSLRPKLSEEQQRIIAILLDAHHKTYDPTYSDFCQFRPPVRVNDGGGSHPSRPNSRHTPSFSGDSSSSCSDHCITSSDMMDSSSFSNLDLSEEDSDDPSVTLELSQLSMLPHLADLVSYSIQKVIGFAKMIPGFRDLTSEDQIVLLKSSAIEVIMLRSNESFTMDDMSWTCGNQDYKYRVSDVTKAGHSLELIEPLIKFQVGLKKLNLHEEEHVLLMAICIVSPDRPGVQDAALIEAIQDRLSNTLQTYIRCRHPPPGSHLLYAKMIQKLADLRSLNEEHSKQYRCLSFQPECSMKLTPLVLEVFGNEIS
Sequence of Aryl hydrocarbon receptor (Homo sapiens) (P35869 whole entry, looked up): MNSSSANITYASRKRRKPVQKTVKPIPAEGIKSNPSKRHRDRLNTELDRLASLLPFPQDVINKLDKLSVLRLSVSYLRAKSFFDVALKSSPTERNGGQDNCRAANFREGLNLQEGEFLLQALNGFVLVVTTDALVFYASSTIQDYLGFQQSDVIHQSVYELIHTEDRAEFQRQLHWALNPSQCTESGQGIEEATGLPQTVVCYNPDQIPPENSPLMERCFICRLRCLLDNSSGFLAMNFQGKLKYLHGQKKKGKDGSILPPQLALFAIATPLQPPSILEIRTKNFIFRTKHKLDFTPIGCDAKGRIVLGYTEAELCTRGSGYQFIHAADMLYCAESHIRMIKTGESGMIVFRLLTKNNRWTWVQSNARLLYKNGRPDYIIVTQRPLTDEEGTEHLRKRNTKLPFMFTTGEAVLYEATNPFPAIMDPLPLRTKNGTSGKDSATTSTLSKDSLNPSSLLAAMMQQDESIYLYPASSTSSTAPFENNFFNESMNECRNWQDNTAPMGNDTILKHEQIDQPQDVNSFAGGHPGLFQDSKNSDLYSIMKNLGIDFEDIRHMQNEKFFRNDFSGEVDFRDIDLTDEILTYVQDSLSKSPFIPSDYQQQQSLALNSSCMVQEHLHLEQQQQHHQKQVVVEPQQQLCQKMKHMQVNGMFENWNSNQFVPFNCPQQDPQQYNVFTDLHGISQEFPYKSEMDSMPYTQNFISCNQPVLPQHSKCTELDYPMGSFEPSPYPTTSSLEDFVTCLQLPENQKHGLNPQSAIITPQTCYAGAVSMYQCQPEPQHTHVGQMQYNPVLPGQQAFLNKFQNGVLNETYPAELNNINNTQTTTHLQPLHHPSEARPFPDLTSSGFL
Sequence of Peroxisome proliferator-activated receptor delta (Homo sapiens) (Q03181 whole entry, looked up): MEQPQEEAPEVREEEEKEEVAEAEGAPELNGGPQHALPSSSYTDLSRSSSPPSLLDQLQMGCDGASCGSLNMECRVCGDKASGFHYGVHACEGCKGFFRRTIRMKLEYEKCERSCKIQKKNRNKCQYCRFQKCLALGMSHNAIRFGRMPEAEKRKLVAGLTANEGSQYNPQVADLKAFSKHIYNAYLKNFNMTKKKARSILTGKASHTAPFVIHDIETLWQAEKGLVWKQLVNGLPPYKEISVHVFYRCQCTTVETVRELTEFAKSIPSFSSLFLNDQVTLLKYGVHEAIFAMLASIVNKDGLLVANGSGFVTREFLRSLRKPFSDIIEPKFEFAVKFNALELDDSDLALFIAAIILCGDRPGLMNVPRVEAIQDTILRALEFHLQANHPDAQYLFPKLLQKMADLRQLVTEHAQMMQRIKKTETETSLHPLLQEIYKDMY

With `CC1=CC(=O)CCC1`, the Potency entry in test [1], in [2], in [3], in [5], in test [9] and in [11] was “inactive” in each case. Further, the Potency result in test [13] is “inactive”. The molecule was called inactive in test [4], in [6], in test [7], in test [8], in [10] and in test [12].

Regarding `CC(C)=CCC/C(C)=C/C(=O)O`, the Potency entry in [1], in test [2], in test [3], in test [5], in test [11] and in test [13] was “inactive” throughout. In addition, the call in [6], in test [8] and in test [12] was inactive.

`CC12CCC(CC1=O)C2(C)C` (stereo not drawn): the Potency result in test [1], in [2], in test [3], in [14], in test [5] and in [9] was “inactive” in each case. Moreover, the Potency result in test [11] is “inactive”. Also, the call in test [6], in [7], in test [8], in test [10], in [15] and in [16] was inactive.

Turning to `CCCC=O`, the Potency entry in test [1], in [2], in test [3], in test [14], in test [5] and in test [9] was “inactive” each time. The Potency result in test [13] is “inactive”. In addition, the molecule was called inactive in test [4], in [6], in [7], in test [8], in [10] and in [15]. Further, the molecule was called inactive in [16].

With `CCC(=O)c1cccc(Cl)c1`, the Potency result in [1], in test [2], in test [5], in test [9], in test [11] and in [13] was “inactive” throughout. Moreover, the molecule was classed as inactive in [17], in test [4], in [6], in test [7], in test [8] and in test [15]. Also, the outcome in [16] and in test [18] was inactive.

On to `CC(C)c1ccc2oc3nc(N)c(C(=O)O)cc3c(=O)c2c1`, for which the Potency entry in test [1], in test [3], in test [14], in [9] and in [11] was “inactive” in each case. Further, the values for the Potency in test [2] and in test [5] were 0.841 µM (active) and 23.7 µM (active), respectively. Also, the outcome in test [6], in [7], in test [8], in test [12] and in [18] was inactive.

For the molecule `CC(C)(C)OC(=O)N1C[C@@H](F)C[C@H]1C(=O)O`, the Potency result in test [1], in test [2], in test [5], in [9], in test [11] and in [13] was “inactive” throughout. Also, the outcome in test [17], in test [4], in [6], in [7], in [8] and in test [10] was inactive. The molecule was called inactive in test [15], in test [12], in [16] and in test [18].

For `CC(C)[C@H](N)C(=O)OCCOCn1cnc2c(=O)[nH]c(N)nc21`, the Potency result in test [1], in [2], in test [3], in [14], in test [5] and in test [9] was “inactive” in each case. Besides, the Potency result in [11] and in [13] was “inactive” each time. Besides, the call in test [6], in test [7], in test [8], in [10] and in test [15] was inactive.

On to `CC(C)c1cccc(C(C)C)c1N`, for which the Potency entry in [1], in test [2], in [14], in test [5], in [9] and in test [11] was “inactive” throughout. Also, the molecule was classed as inactive in test [17], in test [4], in test [6], in test [7], in [8] and in test [10]. Further, the result in [15], in test [16] and in [18] was inactive.

As for `CC(=O)CCc1ccc(O)cc1`, the Potency entry in test [1], in test [3], in test [14], in test [5], in [9] and in test [11] was “inactive” each time. In [13], the Potency entry is “inactive”. Also, the call in test [17], in [4], in test [6], in [7], in [8] and in test [10] was inactive. For the same molecule, the molecule was called inactive in test [15], in test [12] and in test [16].

For `C=C(C)[C@@H]1CCC2=CC(=O)C[C@@H](C)[C@]2(C)C1`, the Potency entry in test [1], in test [3], in test [14], in test [5], in test [9] and in [11] was “inactive” each time. Further, the Potency entry in [13] was “inactive”. Also, the molecule was called inactive in test [17], in test [4], in test [6], in [7], in [8] and in test [10]. The molecule was classed as inactive in [15], in test [12] and in test [16].

Take `COC(C(=O)O)c1ccccc1` (stereo not drawn): the Potency result in test [1], in [2], in test [14], in test [5], in test [9] and in [11] was “inactive” throughout. In addition, in test [13], the Potency entry is “inactive”. Moreover, the call in test [17], in [6], in test [7], in [15], in test [12] and in test [16] was inactive.

As to `CC(C)COC(=O)c1ccccc1O`, the Potency result in test [1], in test [3], in [14], in [5], in test [9] and in [11] was “inactive” each time. Besides, the molecule was called inactive in test [17], in test [4], in test [6], in [8], in test [10] and in [15]. For the same molecule, the outcome in test [16] and in test [18] was inactive.

Turning to `Nc1nc(F)nc2c1ncn2[C@@H]1O[C@H](CO)[C@@H](O)[C@@H]1O`, the Potency result in [1], in test [2], in test [9] and in [11] was “inactive” throughout. The molecule was classed as inactive in [17], in [6], in [7], in test [8], in [10] and in [15]. Also, the call in test [12] was inactive.

Regarding `CCCCCCCCCCC1CO1` (stereo not drawn), the Potency entry in test [1], in [2], in [14], in [9], in [11] and in test [13] was “inactive” throughout. The result in [4], in [6], in test [7], in test [8], in test [10] and in test [15] was inactive. Besides, the outcome in test [12] and in [18] was inactive.

`O=C(O)c1ccc[n+]([O-])c1`: the Potency entry in test [1], in test [2], in test [14], in test [5], in test [9] and in test [11] was “inactive” each time. For the same molecule, the Potency result in test [13] was “inactive”. The outcome in test [17], in [6], in test [7], in test [8], in test [15] and in test [12] was inactive. The outcome in test [16] and in test [18] was inactive.

(Values after PubChem BioAssay (Tox21).)
